For assay [1], the target named is D(1A) dopamine receptor (Homo sapiens) (UniProt P21728). Put plainly: HTS Assay for Allosteric Agonists of the Human D1 Dopamine Receptor: Primary Screen for Potentiators (AID 488982). Note: potency is the fitted concentration of half-maximal effect. In outline:
(§1)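 Tetracycline-induced HEK293 T-REx cells force-coupled to calcium signalling were incubated overnight at 30 C and dye-loaded at room temperature. Calcium flux over 180 s after compound addition flagged agonists; a further 180 s read after EC20 dopamine flagged potentiators.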

Assay [2] concerns the target ATPase family AAA domain-containing protein 5 (Homo sapiens) (UniProt Q96QE3). Put plainly: Validation screen for small molecules that inhibit ELG1-dependent DNA repair in human embryonic kidney (HEK293T) cells expressing luciferase-tagged ELG1 (AID 493107). Note: nearly all actives have a fitted effect of over 70% in size. Note: potency is the fitted concentration of half-maximal effect. In outline:
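ELG1-luciferase HEK293T reporter; 5-fluorouridine + compound/DMSO, 16 hr, 37 °C, 5% CO2; ONE-Glo 30 min RT; luminescence read, qHTS format.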

Assay [3] is described as follows: Nrf2 qHTS screen for inhibitors: Validation (AID 493153; active = well fitted inhibition curve with a large enough effect in the main read-out, with a control signal flat, not every such curve was filed as active; note: potency is the fitted concentration of half-maximal effect). The following applies: Potency: luciferase luminescence; viability change: measured here: cytotoxicity max response. In a few lines: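 Concentration-response test in A549 ARE_Fluc reporter cells (5% FBS OPTI-MEM), compound exposure 18-24 h at 37°C, 5% CO2. Cell viability measured first by CellTiter-Fluor fluorescence; ARE-driven luciferase luminescence then measured as Nrf2 activity.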
For orientation: qHTS replaces the single test concentration by a dilution series.

A short description of assay [4]: qHTS for Inhibitors of Cell Surface uPA Generation: Validation Assay (AID 493164).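 Note: RAW 264.7 macrophage cells exposed to compound for 18 h; 0% is about no effect.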 In a few lines: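 Compounds are titrated over seven points (2.45 nM–38.3 uM final) onto pre-plated RAW 264.7 cells and incubated for 18 h. Retained intracellular ATP, measured with ATP-Lite, indicates blocked lethal factor entry.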
Assay [5] deals with Peptidyl-prolyl cis-trans isomerase NIMA-interacting 1 (Homo sapiens) (UniProt Q13526). Put plainly: qHTS Validation Assay to Find Inhibitors of Pin1 (AID 504536; active = well fitted inhibition curve with a large enough effect in the polarisation, with a control signal flat, not every such curve was filed as active; the % refers to the polarisation;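 note: 0% = full Pin1 enzyme wells and -100% = no-enzyme wells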). In outline: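 Fluorescence polarization competition: compounds (titration) displace HiFluor-488-labeled Pin1-1b peptide from Pin1 (0.3 uM final) in pH 7.5 HEPES buffer with DTT, 10 min at room temperature; %Activity normalized to no-enzyme wells, curves fitted.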

Assay [6] has as its target Phosphoglycerate kinase, glycosomal (Trypanosoma brucei brucei) (UniProt P07378). Put plainly: qHTS Validation Assay to Find Inhibitors of Phosphoglycerate Kinase (AID 504547).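 Note: control wells lack PGK and mark full inhibition.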 In a few lines: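 In TEA buffer (100mM, pH 7.6) containing 5mM MgCl2 and 0.01% Tween-20, the GAPDH-coupled PGK reaction proceeded for 60 minutes at room temperature before a single luminescence reading using Kinase-Glo Plus.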

Assay [7] addresses phosphoglycerate mutase (Leishmania major) (UniProt Q4Q090). Put plainly: qHTS Validation Assay to Find Inhibitors of Phosphoglycerate Mutase (AID 504548). Note: series mostly up to about 58 µM; % is set by controls: 0 for no effect and ±100 for the full control effect. In outline:
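Lm PGAM at 1.25 nM final with substrate in 100 mM TEA pH 7.6, 5 mM MgCl2, 0.01% Tween-20; 45 min at room temperature. Kinase-GloPlus added, 10 min, end-point luminescence read.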

Assay [8] deals with Transient receptor potential cation channel subfamily V member 1 (Homo sapiens) (UniProt Q8NER1). Put plainly: HTS Assay for Compounds that Act as Enhancers of the Vanilloid Receptor 1 (AID 488979). Note: 0% is about no effect. In outline: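 TRPV1-expressing cells loaded with Fluo-8 calcium dye; compounds added and calcium influx read kinetically for 3 min (agonist phase), then capsaicin at EC20 added and read 2 min more for enhancement. Fluorescence ex 480/em 520 nm.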

Assay [9] has as its target Thyrotropin receptor (Homo sapiens) (UniProt P16473). As to the kind of experiment: qHTS Assay for Antagonists of the Thyroid Stimulating Hormone Receptor (AID 488980). Note: series mostly up to about 58 µM; 0% is about no effect. In a few lines: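 Inhibition of TSH-stimulated cAMP accumulation was quantified by homogeneous time-resolved FRET in TSHR-transfected HEK293 cells. Agonist: TSH, 4 nM final (EC80).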
Assay [10] concerns the target D(1A) dopamine receptor (Homo sapiens) (UniProt P21728). As to the kind of experiment: HTS Assay for Allosteric Agonists of the Human D1 Dopamine Receptor: Primary Screen for Antagonists (AID 488983).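 Note: calcium flux response to an EC80 dopamine challenge measured with no-wash dye; nearly all actives have a fitted effect of over 65% in size.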 Note: potency is the fitted concentration of half-maximal effect. In a few lines:
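Calcium flux readout, no-wash dye, inducible HEK293 T-REx D1 line (force-coupled). Compound added after 10 s baseline, 180 s kinetic read; then dopamine at EC80, further 180 s read.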

For assay [11], the target named is Thyrotropin-releasing hormone receptor (Homo sapiens) (UniProt P34981). Put plainly: qHTS for Small Molecule Agonists and Allosteric Enhancers of Human TRH Receptor: Validation Screen for Agonists (AID 493127;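 active = calcium activation more than 3 SD above the typical response in the agonist read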;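 note: intracellular calcium rise by fluo-8 fluorescence before TRH EC20 addition; 0% is about no effect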). The settings on record: TRH receptor agonist cell assay; at 2 µM; stronger effect = higher value. In a few lines:
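Read-out: intracellular calcium release measured kinetically by FDSS (fluo-8, ex 480/em 530 nm), 1 reading/s after a 10-cycle baseline. TRHR cells, 2000/well, cultured 18 h at 33.5C, dye-loaded at room temp. Compound-evoked positive calcium signal flags agonists.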

For assay [12], the target named is Galactokinase (Homo sapiens) (UniProt P51570). Put plainly: qHTS Validation Assay for Inhibitors of Human Galactokinase (GALK) (AID 493189). Note: 0% is about no effect. In outline: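 Enzyme activity is inferred from ATP consumption: human GALK phosphorylates galactose (100 uM) using 35 uM ATP for 1 h at room temperature, and luciferase-based Kinase-Glo Plus reports unconsumed ATP.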
Assay [13] can be described thus: Validation screen for small molecules that induce DNA re-replication in SW480 colon adenocarcinoma cells (AID 504364). Note: 0% is about no effect. In outline:
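Read-out: total Hoechst intensity of nuclei by fluorescence scanning imager; hits raise the fraction of nuclei with elevated DNA content. Cells received compound for 48 hr at 37 C before a 40 min stain.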

In assay [14] the target is Ubiquitin carboxyl-terminal hydrolase 1 (Homo sapiens) (UniProt O94782). Put plainly: Inhibitors of USP1/UAF1: Pilot qHTS (AID 504865). Note: nearly all actives have a fitted effect of over 35% in size. Note: potency is the fitted concentration of half-maximal effect. In outline:
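Enzyme-free wells gave the negative control, while test wells held 1nM USP1/UAF1 preincubated with compound for 15 min at room temperature. Ub-Rho at 150nM final started the reaction, and fluorescence at 480/540 nm was recorded kinetically.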

A short description of assay [15]: qHTS for Inhibitors of ATXN expression: Validation of Cytotoxic Assay (AID 588349). Note: % is set by controls: 0 for no effect and ±100 for the full control effect. In outline:
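Cytotoxicity counter-screen: HEK293 cells exposed to compound titrations, 72 hr, 37 degrees C. Read-out is intracellular ATP (CellTiter Glo luminescence) as a viability measure.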

The target in assay [16] is D(1A) dopamine receptor (Homo sapiens) (UniProt P21728). Put plainly: HTS Assay for Allosteric Agonists of the Human D1 Dopamine Receptor: Primary Screen for Agonists (AID 488981). Note: 0% is about no effect. In a few lines:
as §1

In assay [17] the target is ATP-dependent 6-phosphofructokinase (Trypanosoma brucei brucei) (UniProt O15648). As to the kind of experiment: qHTS Assay to Find Inhibitors of T. brucei phosphofructokinase: hit validation (AID 492961).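 Note: luminescence reports ADP formed as PFK phosphorylates fructose-6-phosphate with ATP; series mostly up to about 51 µM; % is set by controls: 0 for no effect and ±100 for the full control effect.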 In outline: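 PFK 1.25 nM, F6P 0.5 mM, ATP 0.1 mM, MgCl2 5 mM, 0.1 M TEA pH 8.0, Tween20 0.01%, BSA 0.1%; 45 min RT. ADP-Glo two-step detection, luminescence. qHTS titration; curve fitting with curve-class categorization.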

The nature of assay [18]: Validation screen for small molecules that induce genotoxicity in human embryonic kidney (HEK293T) cells expressing luciferase-tagged ELG1 (AID 493106). Note: 0% is about no effect. In outline:
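qHTS format; 2,000 HEK293T ELG1-luc cells/well; 23 nL compound via pin tool; 16 hr, 37 °C/5% CO2; ONE-Glo, 30 min RT; luminescence read.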

Records with an inconclusive call do not appear. Activity calls are given as the source filed them. Unless noted, calls come from the whole dose curve; as a rule, active = well fitted curve in the direction sought with a large enough effect; inconclusive = small, poorly fitted or top-dose-only effect, or another doubt; inactive = no such curve, though single readings can be large; an effect the other way counts as inactive or inconclusive.

These results are taken from PubChem BioAssay (NCATS).

Sequence of ATPase family AAA domain-containing protein 5 (Homo sapiens) (Q96QE3 whole entry, looked up, the tested form may be a part): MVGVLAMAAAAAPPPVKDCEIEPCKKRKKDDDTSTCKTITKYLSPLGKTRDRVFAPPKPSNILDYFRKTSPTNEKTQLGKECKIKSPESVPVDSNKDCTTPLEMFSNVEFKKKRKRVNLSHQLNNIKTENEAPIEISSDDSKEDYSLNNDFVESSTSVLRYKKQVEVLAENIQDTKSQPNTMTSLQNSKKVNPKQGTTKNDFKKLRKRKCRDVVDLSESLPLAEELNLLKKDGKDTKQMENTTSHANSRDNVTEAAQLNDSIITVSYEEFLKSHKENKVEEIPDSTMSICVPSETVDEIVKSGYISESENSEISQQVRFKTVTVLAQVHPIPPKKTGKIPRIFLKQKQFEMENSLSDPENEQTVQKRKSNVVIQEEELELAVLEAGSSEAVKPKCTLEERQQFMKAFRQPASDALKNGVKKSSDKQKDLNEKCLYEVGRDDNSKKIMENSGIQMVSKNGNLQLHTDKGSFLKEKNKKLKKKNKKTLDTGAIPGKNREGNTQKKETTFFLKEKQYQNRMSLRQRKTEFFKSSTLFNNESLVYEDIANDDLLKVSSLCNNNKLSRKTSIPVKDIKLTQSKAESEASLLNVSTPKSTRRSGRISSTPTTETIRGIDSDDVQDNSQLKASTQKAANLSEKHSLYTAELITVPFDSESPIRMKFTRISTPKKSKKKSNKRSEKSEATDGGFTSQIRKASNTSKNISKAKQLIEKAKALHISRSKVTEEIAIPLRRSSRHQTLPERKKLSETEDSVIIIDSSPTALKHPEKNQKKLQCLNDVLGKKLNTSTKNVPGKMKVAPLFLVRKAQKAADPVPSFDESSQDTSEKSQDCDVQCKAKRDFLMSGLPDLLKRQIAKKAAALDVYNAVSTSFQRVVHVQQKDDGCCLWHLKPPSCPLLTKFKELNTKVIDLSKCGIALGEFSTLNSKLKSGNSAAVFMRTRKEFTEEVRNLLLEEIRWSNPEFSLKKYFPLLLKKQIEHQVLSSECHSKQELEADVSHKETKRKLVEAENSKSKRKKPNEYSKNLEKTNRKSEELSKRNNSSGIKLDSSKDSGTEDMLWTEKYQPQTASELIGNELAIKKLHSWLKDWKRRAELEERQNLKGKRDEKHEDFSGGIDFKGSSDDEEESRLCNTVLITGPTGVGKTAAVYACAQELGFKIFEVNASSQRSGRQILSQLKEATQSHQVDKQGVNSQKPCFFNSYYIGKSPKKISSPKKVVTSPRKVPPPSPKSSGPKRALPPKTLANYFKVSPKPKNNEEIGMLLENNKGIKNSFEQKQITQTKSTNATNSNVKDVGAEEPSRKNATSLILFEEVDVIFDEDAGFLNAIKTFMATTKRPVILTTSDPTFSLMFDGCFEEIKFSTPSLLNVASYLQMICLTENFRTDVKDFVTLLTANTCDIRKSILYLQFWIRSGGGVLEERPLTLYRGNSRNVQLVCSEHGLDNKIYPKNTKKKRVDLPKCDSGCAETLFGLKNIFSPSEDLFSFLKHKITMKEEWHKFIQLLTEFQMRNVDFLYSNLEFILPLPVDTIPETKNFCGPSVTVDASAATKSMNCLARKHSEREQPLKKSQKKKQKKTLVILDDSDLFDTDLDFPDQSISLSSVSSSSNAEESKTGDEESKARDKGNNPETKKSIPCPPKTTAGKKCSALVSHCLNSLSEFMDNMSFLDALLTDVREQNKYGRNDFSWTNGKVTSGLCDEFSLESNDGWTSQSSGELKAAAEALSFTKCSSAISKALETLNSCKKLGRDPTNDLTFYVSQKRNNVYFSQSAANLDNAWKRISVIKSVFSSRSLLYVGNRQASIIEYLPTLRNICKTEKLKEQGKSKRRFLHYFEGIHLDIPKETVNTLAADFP
Sequence of Thyrotropin receptor (Homo sapiens) (P16473 whole entry, looked up): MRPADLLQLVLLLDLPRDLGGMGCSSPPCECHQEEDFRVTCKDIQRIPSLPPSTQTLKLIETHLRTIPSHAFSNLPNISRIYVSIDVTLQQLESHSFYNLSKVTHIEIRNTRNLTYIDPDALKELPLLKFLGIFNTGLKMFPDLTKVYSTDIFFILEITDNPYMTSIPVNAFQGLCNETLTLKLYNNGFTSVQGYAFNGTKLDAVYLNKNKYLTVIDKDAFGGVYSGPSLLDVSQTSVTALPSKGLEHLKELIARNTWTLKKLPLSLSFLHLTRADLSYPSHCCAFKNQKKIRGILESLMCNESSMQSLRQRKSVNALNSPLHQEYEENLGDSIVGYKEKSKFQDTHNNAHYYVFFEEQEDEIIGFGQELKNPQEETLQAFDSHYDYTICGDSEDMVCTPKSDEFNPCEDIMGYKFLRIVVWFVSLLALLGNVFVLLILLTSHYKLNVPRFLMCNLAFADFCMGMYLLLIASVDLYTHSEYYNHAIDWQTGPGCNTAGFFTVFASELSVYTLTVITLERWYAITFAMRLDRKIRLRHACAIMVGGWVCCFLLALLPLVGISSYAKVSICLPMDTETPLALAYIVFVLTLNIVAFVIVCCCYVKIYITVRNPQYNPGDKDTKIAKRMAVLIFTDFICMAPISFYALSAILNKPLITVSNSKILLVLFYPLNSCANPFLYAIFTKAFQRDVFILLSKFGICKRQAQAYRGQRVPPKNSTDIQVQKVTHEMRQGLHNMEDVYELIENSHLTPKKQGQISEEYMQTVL
Sequence of Ubiquitin carboxyl-terminal hydrolase 1 (Homo sapiens) (O94782 whole entry, looked up): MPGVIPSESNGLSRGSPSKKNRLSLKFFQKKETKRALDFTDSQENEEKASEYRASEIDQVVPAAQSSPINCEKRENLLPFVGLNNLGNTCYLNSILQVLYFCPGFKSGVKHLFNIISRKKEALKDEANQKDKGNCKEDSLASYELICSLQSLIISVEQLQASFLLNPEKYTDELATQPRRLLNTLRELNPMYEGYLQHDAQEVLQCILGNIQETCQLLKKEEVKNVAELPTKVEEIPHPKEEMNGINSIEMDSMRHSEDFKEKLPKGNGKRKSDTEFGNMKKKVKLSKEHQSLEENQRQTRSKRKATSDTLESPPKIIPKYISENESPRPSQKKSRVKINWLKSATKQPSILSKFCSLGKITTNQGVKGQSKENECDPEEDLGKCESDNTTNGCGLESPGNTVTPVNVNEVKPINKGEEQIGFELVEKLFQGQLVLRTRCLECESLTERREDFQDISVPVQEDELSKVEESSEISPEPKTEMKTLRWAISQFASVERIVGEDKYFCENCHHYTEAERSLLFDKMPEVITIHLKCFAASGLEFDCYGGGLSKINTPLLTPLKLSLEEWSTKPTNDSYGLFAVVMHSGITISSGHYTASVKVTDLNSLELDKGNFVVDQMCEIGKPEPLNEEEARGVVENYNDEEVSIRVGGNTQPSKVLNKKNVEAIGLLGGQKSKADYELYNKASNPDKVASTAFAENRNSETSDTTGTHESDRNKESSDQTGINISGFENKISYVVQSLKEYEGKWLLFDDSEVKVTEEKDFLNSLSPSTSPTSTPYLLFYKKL
Sequence of D(1A) dopamine receptor (Homo sapiens) (P21728 whole entry, looked up): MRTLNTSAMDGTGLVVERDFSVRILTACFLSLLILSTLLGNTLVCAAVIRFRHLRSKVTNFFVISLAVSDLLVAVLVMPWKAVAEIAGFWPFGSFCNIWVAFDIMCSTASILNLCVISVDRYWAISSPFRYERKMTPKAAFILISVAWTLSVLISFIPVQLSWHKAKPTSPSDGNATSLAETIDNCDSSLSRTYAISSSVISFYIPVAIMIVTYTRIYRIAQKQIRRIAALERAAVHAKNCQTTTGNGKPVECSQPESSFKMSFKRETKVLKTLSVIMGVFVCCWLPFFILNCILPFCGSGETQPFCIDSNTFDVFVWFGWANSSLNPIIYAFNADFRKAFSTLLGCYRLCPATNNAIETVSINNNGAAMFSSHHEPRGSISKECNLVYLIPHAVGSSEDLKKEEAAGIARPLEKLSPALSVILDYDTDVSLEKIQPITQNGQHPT
Sequence of phosphoglycerate mutase (Leishmania major) (Q4Q090 1-553): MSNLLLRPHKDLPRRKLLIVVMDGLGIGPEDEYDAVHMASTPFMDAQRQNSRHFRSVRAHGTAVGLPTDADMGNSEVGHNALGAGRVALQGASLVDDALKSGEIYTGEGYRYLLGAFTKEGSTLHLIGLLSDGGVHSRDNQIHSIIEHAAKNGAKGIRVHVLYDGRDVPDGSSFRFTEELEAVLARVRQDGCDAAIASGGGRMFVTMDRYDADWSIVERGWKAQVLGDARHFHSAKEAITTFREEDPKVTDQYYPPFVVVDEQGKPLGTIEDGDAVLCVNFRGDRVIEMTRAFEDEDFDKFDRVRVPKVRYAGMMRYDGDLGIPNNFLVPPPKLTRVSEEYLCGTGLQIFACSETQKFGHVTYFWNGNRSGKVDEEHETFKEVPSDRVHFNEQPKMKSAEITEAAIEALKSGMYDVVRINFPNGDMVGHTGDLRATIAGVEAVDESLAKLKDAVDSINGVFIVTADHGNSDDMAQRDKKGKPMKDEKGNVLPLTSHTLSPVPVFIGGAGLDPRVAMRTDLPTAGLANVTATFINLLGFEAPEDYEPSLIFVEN
Sequence of Peptidyl-prolyl cis-trans isomerase NIMA-interacting 1 (Homo sapiens) (Q13526 whole entry, looked up): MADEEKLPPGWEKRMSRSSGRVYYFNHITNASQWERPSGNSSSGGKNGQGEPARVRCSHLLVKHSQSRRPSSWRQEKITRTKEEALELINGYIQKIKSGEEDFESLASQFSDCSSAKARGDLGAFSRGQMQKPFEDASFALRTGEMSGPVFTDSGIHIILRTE
Sequence of Phosphoglycerate kinase, glycosomal (Trypanosoma brucei brucei) (P07378 whole entry, looked up): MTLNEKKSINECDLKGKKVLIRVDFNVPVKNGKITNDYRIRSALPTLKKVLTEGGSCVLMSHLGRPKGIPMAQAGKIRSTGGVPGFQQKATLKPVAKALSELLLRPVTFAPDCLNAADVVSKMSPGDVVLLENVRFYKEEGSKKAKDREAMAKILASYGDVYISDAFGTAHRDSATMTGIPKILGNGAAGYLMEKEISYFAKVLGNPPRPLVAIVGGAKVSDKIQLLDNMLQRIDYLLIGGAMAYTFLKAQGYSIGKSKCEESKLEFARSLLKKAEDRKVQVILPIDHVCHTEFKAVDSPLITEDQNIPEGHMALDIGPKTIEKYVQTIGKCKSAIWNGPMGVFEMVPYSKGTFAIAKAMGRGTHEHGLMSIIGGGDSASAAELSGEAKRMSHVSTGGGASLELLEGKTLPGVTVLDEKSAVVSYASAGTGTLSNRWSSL

Take `O=C1Cc2cc(CCN3CCN(c4nsc5ccccc45)CC3)c(Cl)cc2N1`: the Potency result in assay [1], in assay [3], in [5] and in assay [6] was “inactive” throughout. Moreover, in assay [2], the Potency is 9.2 µM (active). Also, the viability change in assay [3] was -17.6%. In addition, the compound was called inactive in assay [4] and in assay [7].
Consider `Cc1cc(C(C)(C)C)c(O)c(C)c1CC1=NCCN1`, for which the result in assay [8], in assay [9], in assay [4], in [7] and in assay [15] was inactive. Besides, the Potency result in [1], in assay [10], in [2], in [3], in assay [12] and in assay [13] was “inactive” throughout. Further, the Potency entry in assay [5], in assay [6] and in [14] was “inactive” in each case. For the same compound, the activation in assay [11] was 1.19% (inactive). Besides, the viability change in assay [3] turned out to be 1.24%.
Consider `CC#C[C@]1(O)CC[C@H]2[C@@H]3CCC4=CC(=O)CCC4=C3[C@@H](c3ccc(N(C)C)cc3)C[C@@]21C`, for which the Potency entry in assay [16], in assay [10], in [17], in assay [5], in [6] and in [14] was “inactive” throughout. The results for the Potency in assay [1] and in assay [3] were 2.31 µM (active) and 23.1 µM (active), respectively. In addition, the viability change in assay [3] is -7.52%. For the same compound, the outcome in assay [4] and in assay [7] was inactive.
Regarding `CC[C@@]1(O)C(=O)OCc2c1cc1n(c2=O)Cc2cc3c(CN(C)C)c(O)ccc3nc2-1`, the Potency entry in assay [17] was “inactive”. Also, the Potency in assay [14] was 79.4 µM (active).
As to `CC(C)Cc1ccc(C(C)C(=O)O)cc1` (centres undefined), the call in assay [9], in [4], in assay [7] and in assay [15] was inactive. Also, the Potency result in assay [16], in assay [1], in assay [10], in assay [2], in [3] and in [13] was “inactive” in each case. Further, the Potency result in assay [5] and in assay [14] was “inactive” each time. In [11], the activation is 0.375% (inactive). In assay [3], the viability change stood at 7.62%.
Consider `COc1ccccc1OCCNCC(O)COc1cccc2[nH]c3ccccc3c12` (centres undefined), for which the Potency result in [1], in assay [17], in assay [18], in assay [3], in assay [5] and in [6] was “inactive” in each case. Further, in assay [14], the Potency entry is “inactive”. Further, in [10], the Potency is 8.91 µM (active). The viability change in [3] is -0.159%. Also, the call in assay [4] was inactive.
For the compound `CC1(CN2CCC(n3c(=O)[nH]c4ccccc43)CC2)OCc2ccccc2-n2cccc21` (centres undefined), the Potency entry in assay [17] is “inactive”.
With `CS(=O)(=O)CCNCc1ccc(-c2ccc3ncnc(Nc4ccc(OCc5cccc(F)c5)c(Cl)c4)c3c2)o1`, the Potency entry in assay [17] and in assay [14] was “inactive” each time.
As to `Cc1ccc(-c2cc(C(F)(F)F)nn2-c2ccc(S(N)(=O)=O)cc2)cc1`, the Potency entry in assay [17] was “inactive”.
Regarding `CCOC(=O)c1ncn2c1CN(C)C(=O)c1cc(F)ccc1-2`, the result in assay [9], in [4] and in assay [15] was inactive. Further, the Potency entry in assay [1], in assay [10], in [18], in [2], in [3] and in assay [12] was “inactive” throughout. Further, the Potency result in assay [13], in assay [5], in assay [6] and in [14] was “inactive” in each case. The viability change in assay [3] was 2.56%.
